Compounds without any hit were thinned out: in the full panel of roughly 79,000, 15% have a hit. Values without a mark were called inactive. Calls of active or inactive are those of the source. Rule as the data show it: active = growth inhibition above about 70%; inactive = the rest.

Assay [1] can be described thus: NCI Yeast Anticancer Drug Screen. Data for the rad50 strain (AID 155).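 Also: 0% = growth of vehicle-only cultures of the same strain.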 Particulars: S. cerevisiae rad50 strain growth inhibition, hits give high values. The method, boiled down: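 Growth of the mutant yeast was measured after compound exposure and referenced to vehicle-treated cultures.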
Assay [2] is described as follows: NCI Yeast Anticancer Drug Screen. Data for the mec2-1 strain (AID 157). Particulars: S. cerevisiae mec2-1 strain, hits give high values. The method, boiled down: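 Test agents were screened against the mec2-1 yeast strain, with defined DNA repair or cell cycle alteration. Growth was scored as inhibition against vehicle-only controls.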
Assay [3] can be described thus: NCI Yeast Anticancer Drug Screen. Data for the sgs1 mgt1 strain (AID 161).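 Also: 0% = growth of cultures given vehicle only.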 To be noted: S. cerevisiae sgs1 mgt1 strain, hits give high values. The method, boiled down: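 Genetically altered yeast, compound exposure, growth inhibition relative to vehicle.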
The nature of assay [4]: NCI Yeast Anticancer Drug Screen. Data for the cln2 rad14 strain (AID 165).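 Also: 0% = growth equal to vehicle treated cultures.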 To be noted: S. cerevisiae cln2 rad14 strain, hits give high values. A digest of the protocol:
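Growth of compound-exposed yeast (cln2 rad14 genotype) measured and expressed as inhibition relative to vehicle.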

Assay [5] is described as follows: NCI Yeast Anticancer Drug Screen. Data for the bub3 strain (AID 167). To be noted: S. cerevisiae bub3 mutant strain, hits give high values. The method, boiled down:
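Whole-cell yeast assay. The mutant strain was incubated with compounds, and growth inhibition was determined by comparison with vehicle-treated cells.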

Assay [6] is described as follows: NCI Yeast Anticancer Drug Screen. Data for the mlh1 rad18 strain (AID 175). To be noted: S. cerevisiae mlh1 rad18 strain growth inhibition, hits give high values. The method, boiled down:
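In this whole-cell yeast screen, a strain with altered DNA damage repair is challenged with compound, and its growth is measured against matched vehicle-treated controls.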

The mark [7] stands for this setting: at 5.0 µM (retest, dose inferred, filed as 0.5).
The mark [8] stands for this setting: at 50.0 µM (retest, dose inferred, filed as 5.0).

With `O=C(C#CC(=O)[O][Sn]([c]1ccccc1)([c]1ccccc1)[c]1ccccc1)[O][Sn]([c]1ccccc1)([c]1ccccc1)[c]1ccccc1`, the growth inhibition in assay [1] (setting [7]) is 99% (active); in assay [1] (setting [8]) it was 99% (active); in assay [1] (at 50.0 µM), 99.1% (active); in assay [2] (setting [7]), 100% (active); in assay [2] (setting [8]), 99% (active); in assay [2] (at 50.0 µM) it was 99.5% (active). The growth inhibition in assay [3] (setting [7]) is 100% (active); in assay [3] (setting [8]), 99% (active); in assay [3] (at 50.0 µM), 99.5% (active); in assay [4] (setting [7]) it was 99% (active); in assay [4] (setting [8]), 99% (active); in assay [4] (at 50.0 µM), 98.4% (active). In addition, the growth inhibition in assay [5] (setting [7]) is 99% (active); in assay [5] (setting [8]), 99% (active); in assay [5] (at 50.0 µM), 99% (active); in assay [6] (setting [7]) it was 99% (active); in assay [6] (setting [8]), 99% (active); in assay [6] (at 50.0 µM) it was 99.2% (active).

For the molecule `CC(C)(C)c1cc(Cl)c(O)c(Cc2cc(C(C)(C)C)cc(Cl)c2O)c1`, the growth inhibition in assay [1] (setting [7]) was 5%; in assay [1] (setting [8]) it was 67%; in assay [1] (at 50.0 µM), 67%; in assay [2] (setting [7]), 36%; in assay [2] (setting [8]) it was 78% (active); in assay [2] (at 50.0 µM), 72.2% (active). The growth inhibition is -4% in assay [3] (setting [7]); 84% (active) in assay [3] (setting [8]); 82.5% (active) in assay [3] (at 50.0 µM); 14% in assay [4] (setting [7]); 79% (active) in assay [4] (setting [8]); 82% (active) in assay [4] (at 50.0 µM). Besides, the growth inhibition was 9% in assay [5] (setting [7]); 76% (active) in assay [5] (setting [8]); 62.5% in assay [5] (at 50.0 µM); 52% in assay [6] (setting [7]); 85% (active) in assay [6] (setting [8]); 70.5% (active) in assay [6] (at 50.0 µM).

Turning to `COC(=O)CCCC(=O)NC1=C(Nc2ccccc2)C(=O)c2ccccc2C1=O`, the growth inhibition was 27% in assay [1] (setting [7]); 72% (active) in assay [1] (setting [8]); 45.5% in assay [1] (at 50.0 µM); 15% in assay [2] (setting [7]); 41% in assay [2] (setting [8]); 14.5% in assay [2] (at 50.0 µM). The growth inhibition is 22% in assay [3] (setting [7]); 50% in assay [3] (setting [8]); 52.2% in assay [3] (at 50.0 µM); 15% in assay [4] (setting [7]); 24% in assay [4] (setting [8]); 38.6% in assay [4] (at 50.0 µM). Besides, the growth inhibition was 33% in assay [5] (setting [7]); 67% in assay [5] (setting [8]); 61% in assay [5] (at 50.0 µM); 23% in assay [6] (setting [7]); 60% in assay [6] (setting [8]); 16.3% in assay [6] (at 50.0 µM).

Regarding `CCC(c1ccc(OC)cc1)C(CC)c1ccc(O)c(CN(C)C)c1` (stereo not given), the growth inhibition is -2% in assay [1] (setting [7]); 39% in assay [1] (setting [8]); 60.1% in assay [1] (at 50.0 µM); 0% in assay [2] (setting [7]); 38% in assay [2] (setting [8]); 27.1% in assay [2] (at 50.0 µM). The growth inhibition in assay [3] (setting [7]) is -4%; in assay [3] (setting [8]), 86% (active); in assay [3] (at 50.0 µM), 72.9% (active); in assay [4] (setting [7]), -1%; in assay [4] (setting [8]) it was 41%; in assay [4] (at 50.0 µM), 38.3%. Besides, the growth inhibition is 4% in assay [5] (setting [7]); 50% in assay [5] (setting [8]); 49% in assay [5] (at 50.0 µM); 3% in assay [6] (setting [7]); 84% (active) in assay [6] (setting [8]); 83.5% (active) in assay [6] (at 50.0 µM).

As for `Nc1nnc(Cc2ccc(Br)cc2)o1`, the growth inhibition in assay [1] (setting [7]) is -8%; in assay [1] (setting [8]) it was 0%; in assay [1] (at 50.0 µM) it was 21.3%; in assay [2] (setting [7]), 1%; in assay [2] (setting [8]), -6%; in assay [2] (at 50.0 µM) it was 13.9%. Further, the growth inhibition in assay [3] (setting [7]) is -3%; in assay [3] (setting [8]), 12%; in assay [3] (at 50.0 µM), 24.3%; in assay [4] (setting [7]), 10%; in assay [4] (setting [8]), -2%; in assay [4] (at 50.0 µM), 71.5% (active). The growth inhibition was 4% in assay [5] (setting [7]); 6% in assay [5] (setting [8]); -13.8% in assay [5] (at 50.0 µM); -12% in assay [6] (setting [7]); 4% in assay [6] (setting [8]); 58.3% in assay [6] (at 50.0 µM).

Take `S=C(NCc1ccccc1)[S][Sb]([S]C(=S)NCc1ccccc1)[c]1ccccc1`: the growth inhibition was 1% in assay [1] (setting [7]); 95% (active) in assay [1] (setting [8]); 95.8% (active) in assay [1] (at 50.0 µM); 2% in assay [2] (setting [7]); 97% (active) in assay [2] (setting [8]); 88.4% (active) in assay [2] (at 50.0 µM). For the same molecule, the growth inhibition was -138% in assay [3] (setting [7]); 93% (active) in assay [3] (setting [8]); 96% (active) in assay [3] (at 50.0 µM); -6% in assay [4] (setting [7]); 89% (active) in assay [4] (setting [8]); 69.8% in assay [4] (at 50.0 µM). Besides, the growth inhibition in assay [5] (setting [7]) is -11%; in assay [5] (setting [8]) it was 93% (active); in assay [5] (at 50.0 µM) it was 84.5% (active); in assay [6] (setting [7]), 6%; in assay [6] (setting [8]) it was 87% (active); in assay [6] (at 50.0 µM), 97.3% (active).

As for `Cc1ccc(C2(O)c3ccccc3-c3ccccc32)cc1`, the growth inhibition was 4% in assay [1] (setting [7]); 98% (active) in assay [1] (setting [8]); 99.2% (active) in assay [1] (at 50.0 µM); 8% in assay [2] (setting [7]); 100% (active) in assay [2] (setting [8]); 99.2% (active) in assay [2] (at 50.0 µM). In addition, the growth inhibition in assay [3] (setting [7]) was 15%; in assay [3] (setting [8]), 99% (active); in assay [3] (at 50.0 µM), 99.2% (active); in assay [4] (setting [7]), -9%; in assay [4] (setting [8]), 99% (active); in assay [4] (at 50.0 µM), 98.2% (active). Besides, the growth inhibition in assay [5] (setting [7]) was -8%; in assay [5] (setting [8]), 99% (active); in assay [5] (at 50.0 µM) it was 99.3% (active); in assay [6] (setting [7]), -4%; in assay [6] (setting [8]), 98% (active); in assay [6] (at 50.0 µM), 99% (active).

As to `CC(C)=CCC/C(C)=C/CC/C(C)=C/CSc1ccccc1C(=O)O`, the growth inhibition in assay [1] (setting [7]) was 22%; in assay [1] (setting [8]), 17%; in assay [1] (at 50.0 µM), 76.3% (active); in assay [2] (setting [7]), 10%; in assay [2] (setting [8]) it was 14%; in assay [2] (at 50.0 µM) it was 75.8% (active). In addition, the growth inhibition in assay [3] (setting [7]) is 14%; in assay [3] (setting [8]), 10%; in assay [3] (at 50.0 µM), 54.5%; in assay [4] (setting [7]), 8%; in assay [4] (setting [8]) it was 20%; in assay [4] (at 50.0 µM) it was 10.2%. The growth inhibition was 18% in assay [5] (setting [7]); 19% in assay [5] (setting [8]); 62.2% in assay [5] (at 50.0 µM); 22% in assay [6] (setting [7]); 18% in assay [6] (setting [8]); 41.5% in assay [6] (at 50.0 µM).

Turning to `CCCCOC(=O)C(=O)/C(=C/N1C(=O)/C(=C/C(C)=C/c2ccccc2)SC1=S)C(=O)C=C(C)C`, the growth inhibition is 0% in assay [1] (setting [7]); 8% in assay [1] (setting [8]); 39.7% in assay [1] (at 50.0 µM); -13% in assay [2] (setting [7]); 10% in assay [2] (setting [8]); 63.4% in assay [2] (at 50.0 µM). For the same molecule, the growth inhibition in assay [3] (setting [7]) is -10%; in assay [3] (setting [8]), 5%; in assay [3] (at 50.0 µM) it was 50.5%; in assay [4] (setting [7]), -25%; in assay [4] (setting [8]), 11%; in assay [4] (at 50.0 µM) it was 46.8%. In addition, the growth inhibition in assay [5] (setting [7]) was -10%; in assay [5] (setting [8]), 26%; in assay [5] (at 50.0 µM), 68%; in assay [6] (setting [7]), 1%; in assay [6] (setting [8]), 14%; in assay [6] (at 50.0 µM), 71.1% (active).

As for `O=C1c2ccc3ccccc3c2CCC1[n+]1ccc2ccccc2c1` (stereo not given), the growth inhibition in assay [1] (setting [7]) was 1%; in assay [1] (setting [8]) it was 57%; in assay [1] (at 50.0 µM) it was 53.4%; in assay [2] (setting [7]), 11%; in assay [2] (setting [8]), 76% (active); in assay [2] (at 50.0 µM), 77.3% (active). The growth inhibition was 7% in assay [3] (setting [7]); 79% (active) in assay [3] (setting [8]); 70.7% (active) in assay [3] (at 50.0 µM); -5% in assay [4] (setting [7]); 29% in assay [4] (setting [8]); 83.6% (active) in assay [4] (at 50.0 µM). For the same molecule, the growth inhibition in assay [5] (setting [7]) was -4%; in assay [5] (setting [8]), 63%; in assay [5] (at 50.0 µM) it was 71% (active); in assay [6] (setting [7]), 15%; in assay [6] (setting [8]), 85% (active); in assay [6] (at 50.0 µM), 69.5%.

The values are drawn from PubChem BioAssay (NCI).
